The results in this text go back to PubChem BioAssay (NCI).

Holding throughout (test): NCI-60 one-dose screen, 48 h (100 = growth as untreated, 0 = no growth, -100 = all killed)
Holding throughout (conditions): 10 µM unless noted

The subject of assay [1] is HT29 colon.
The subject of assay [2] is SNB-75 CNS.
Assay [3] deals with SNB-19 CNS.
Assay [4] relates to U251 CNS.
The subject of assay [5] is PC-3 prostate.
For assay [6], the system named is SK-MEL-5 melanoma.
Assay [7] has as its system UACC-62 melanoma.
The test system of assay [8] is LOX IMVI melanoma.
The subject of assay [9] is SK-MEL-28 melanoma.

SMILES strings stand for the structures. Compounds without any hit were thinned out: in the full panel of roughly 83,000, 20% have a hit.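 Note: values are percent growth. 100 is the growth of untreated cells, values between 100 and 0 indicate rising inhibition; between -100 and 0 indicates cell death.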 A number with no mark means an inactive call. Calls of active or inactive are those of the source. The calls were made as follows: active = growth percent below 10; inactive = the rest.

For `Oc1ccccc1-c1nc2ccccn2c1NCCN1CCOCC1`, the growth in assay [1] is 93.8%; in assay [2], 80.2%; in assay [3], 99.7%; in assay [4], 97%; in assay [5], 87.4%; in assay [6] it was 98.7%. Moreover, the results for the growth in [7], in [8] and in assay [9] were 95.3%, 94.4% and 94.4%, respectively.

Take `CN1C(=O)CCC(N2C(=O)c3cccc(NCCOCCOCCNC(=O)c4cc5c(o4)C(=O)c4ccccc4C5=O)c3C2=O)C1=O` (stereo not drawn): the growth in assay [1] is 0.328% (active); in [2] it was -98.2% (active); in assay [3], 1.34% (active); in [4], -5.25% (active); in assay [5], 7.64% (active); in assay [6] it was -97% (active). The results for the growth in [7], in [8] and in assay [9] were -91% (active), -53.6% (active) and -19.9% (active), respectively.

As to `O=C1C2=C(CCN(Cc3ccccc3)C2)N2CCN=C2N1Cc1ccc(C(F)(F)F)cc1`, the growth in [1] is 31%; in [2], 38.1%; in assay [3] it was 27.7%; in [4], 21.8%; in assay [5], 20.3%; in [6], 14.2%. For the same compound, the growth in assay [7] was 18.4%; in [8], 29.2%; in assay [9] it was 47.1%.

`C=C1C(=O)O[C@H]2[C@H]1CC/C(C(=O)NCCCCCCCCNC(=O)/C1=C/CC[C@@]3(C)O[C@H]3[C@H]3OC(=O)C(=C)[C@@H]3CC1)=C\CC[C@@]1(C)O[C@@H]21`: the growth is 82.5% in [1]; 85.9% in assay [2]; 99.3% in assay [3]; 95.6% in [4]; 74.5% in [5]; 98.3% in assay [6]. The growth in assay [7] was 56.3%; in [8], 84%; in [9], 42.3%.

As to `CCCCN(Cc1ccc(C(=O)NO)cc1)C(=O)Nc1ccc(OCCCCCCCCCn2cc(CCCCC(=O)N[C@H](C(=O)N3C[C@H](O)C[C@H]3C(=O)NCc3ccc(-c4scnc4C)cc3)C(C)(C)C)nn2)cc1`, the growth in [1] was 19.8%; in assay [2], 34.6%; in assay [3], 29.5%; in [4], 34.8%; in assay [5], 27.8%; in assay [7], 35.9%. Moreover, the growth in assay [8] is 23.2%; in [9] it was 62.8%.

For `CC(=O)Nc1nccs1`, the growth in assay [1] is 101%; in [2], 106%; in assay [3] it was 96.3%; in assay [4], 98.9%; in [5], 96.1%; in assay [6] it was 101%. For the same compound, the values for the growth in [7], in [8] and in assay [9] were 92.7%, 94.8% and 98.6%, respectively.

Take `Cl.Fc1c[c-]c(-c2ccccn2)c(F)c1.[Pt].c1ccc([PH+](c2ccccc2)c2ccccc2[PH+](c2ccccc2)c2ccccc2)cc1`: the growth is -63.3% (active) in assay [1]; -98.3% (active) in assay [2]; -94.9% (active) in [3]; -87.8% (active) in [4]; -86.6% (active) in assay [5]; -97.2% (active) in assay [6]. Besides, the growth in [7] is -85.6% (active); in [8], -92.6% (active); in [9], -94.5% (active).

Take `NC(=O)c1c(NC(=O)c2ccccn2)sc2c1CCC(=O)C2`: the growth in assay [1] was 68%; in assay [2], -1.34% (active); in [3] it was 42.7%; in assay [4], 13.6%; in [5] it was 10.7%; in assay [6] it was -19.5% (active). The growth in assay [7] was -3.06% (active); in assay [8], 21.6%; in [9], 39.9%.

For `Cc1cc(=O)[nH]c(N/N=C/c2cc(Br)ccc2O)n1`, the growth in assay [1] was 58.9%; in assay [2], 62.9%; in [3], 40.6%; in assay [4], 26.8%; in assay [5], 56.8%; in assay [6], 26.3%. The growth in assay [7] was 4.29% (active); in [8], 9.27% (active); in assay [9], 42.8%.

On to `CC(/C=N/NC(=O)c1cc(-c2ccco2)[nH]n1)=C\c1ccccc1`, for which the growth in [1] was 113%; in [2], 66.8%; in assay [3] it was 100%; in assay [4] it was 96.7%; in assay [5], 92.1%; in [6], 98.8%. For the same compound, the growth is 94% in assay [7], 97.9% in assay [8] and 104% in assay [9].

For the compound `C[N+](C)(C)CCOC(OCC[N+](C)(C)C)(c1ccccc1)c1ccccc1`, the growth was 104% in [1]; 87.3% in [2]; 93.9% in [3]; 104% in assay [4]; 92.7% in assay [5]; 110% in [6]. In addition, the results for the growth in assay [7], in [8] and in assay [9] were 99.3%, 98.6% and 104%, respectively.

Consider `CCCCOc1ccc(NC(=O)n2nc(N=NN(C)C)c3ccc(Cl)cc32)cc1`, for which the growth in [1] is 98.1%; in [2], 89.1%; in [3], 106%; in assay [4] it was 118%; in assay [5] it was 88.5%; in assay [6] it was 107%. In addition, the growth in [7] is 86.4%; in assay [9] it was 106%.

In the case of `COc1ccc(C(=O)/C=C/c2cc3c(c(OC)c2)OCC(=O)N3)cc1`, the growth in assay [1] was 19.2%; in assay [2], 20.7%; in [3] it was 76.1%; in assay [4], 67.6%; in assay [5], 49.6%; in assay [6], 84.2%. The results for the growth in assay [7], in assay [8] and in assay [9] were 85.3%, 40.1% and 73.1%, respectively.

As for `O=C1Nc2ccccc2SC1C1SC(=S)N(Cc2ccccc2)C1=O` (stereo not drawn), the growth in [1] was 12.9%; in assay [2] it was 51.4%; in assay [3], 107%; in assay [4], 98.3%; in assay [5] it was 88.4%; in [6] it was 95.9%. In addition, the figures for the growth in assay [7], in assay [8] and in [9] were 98.5%, 86.2% and 58.8%, respectively.

`C/C(=N\NC(N)=S)c1nc2ccc(Cl)cc2[nH]1`: the growth is 32.8% in assay [1]; 43.6% in assay [2]; 57.6% in assay [3]; 49.9% in assay [4]; 52.3% in [5]; 45.3% in [6]. In addition, the growth is 36.7% in [7], 43.7% in assay [8] and 68.7% in assay [9].
